Assay outcomes (PubChem BioAssay)
An excerpt weighted towards active compounds, which were near 9.4% of everything screened.
AMA1-RON2 inh: AMA1-RON2 (P. falciparum) interaction inhibition; 0.2% of 360,000 active; Potency, µM (top dose mostly 58.2 µM), actives largely listed as inhibitors; AID 720542; AlphaScreen AMA1-biotinylated RON2 peptide binding; note: nearly all actives have a fitted effect of over 45% in size
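AMA1 (3D7) with his tag at 25 nM final met compounds first, then biotinylated RON2 peptide at 25 nM; detection used donor plus acceptor beads, 10 µg/mL apiece, read by AlphaScreen after 30 min at room temperature.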
SARS PLpro yeast: SARS-CoV PLP inhibition in yeast; S. cerevisiae expressing SARS-CoV PLpro, growth rescue; 0.19% of 330,000 active; Potency, µM (doses to about 32.9 µM), most hits filed as activators; calls by dose curve; note: nearly all actives have a fitted effect of over 55% in size
Pf growth 48h: P. falciparum growth inhibition at 48 hours (one generation); 5.9% of 310,000 active; Potency, µM (top dose mostly 28.7 µM), usual class: inhibitors; P. falciparum luciferase growth in erythrocytes, 48 h
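Parasite viability was followed by luminescence of a genomically integrated firefly luciferase. Cultures held 0.1% parasitemia at 2% hematocrit (final), incubated under 5% CO2 at 37 C.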
Pf growth 96h: P. falciparum growth inhibition at 96 hours | P. falciparum luciferase reporter growth, 96 h | Potency, µM (top dose mostly 28.7 µM), most hits filed as inhibitors | 6.9% of 320,000 active
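Luminescence readout: decreased luciferase signal marks inhibited growth of reporter-expressing P. falciparum in infected red cells (2% hematocrit, 0.05% parasitemia final), exposed to compound two generations (96 h, 37 C, 5% CO2).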
Large screens that a line does not name were inactive. Unless noted, calls come from the whole dose curve; as a rule, active = well fitted curve in the direction sought with a large enough effect; inconclusive = small, poorly fitted or top-dose-only effect, or another doubt; inactive = no such curve, though single readings can be large; an effect the other way counts as inactive or inconclusive.

Cc1[nH]ccc(=O)c1OCc1c(Cl)cccc1Cl	none
Cc1cc(OCC(=O)Nc2cccc(S(=O)(=O)N3CCCCC3)c2)ccc1Cl	Pf growth 48h inconclusive, Pf growth 96h inconclusive
COc1ccc(-n2c(Cc3cccn3C)nnc2SCC(=O)Nc2cccc(F)c2)cc1	Pf growth 48h 8.28µM, Pf growth 96h inconclusive
COc1ccccc1NC(=S)NCc1ccco1	none (no result: Pf growth 96h)
Cc1cccc(N2CCN(C(=O)CC(NC(=O)c3ccccc3Cl)c3ccccc3)CC2)c1C (configuration not stated)	Pf growth 48h inconclusive, Pf growth 96h inconclusive
CN(C)S(=O)(=O)c1ccc(N2CCN(S(=O)(=O)c3ccc(F)cc3)CC2)c(Cl)c1	Pf growth 48h 7.4µM, Pf growth 96h 8.3µM
COc1ccc(-c2nc3ccc(C(=O)NCC(OC)OC)cc3nc2-c2ccc(OC)c(OC)c2)cc1OC	Pf growth 48h 4.1µM
Cc1ccc(C(=O)N2CCC3(CC2)Oc2ccc(F)cc2C(=O)C32CC(c3ccccc3)=NO2)s1 (configuration not stated)	Pf growth 48h inconclusive, Pf growth 96h 10µM
CCn1cc(CNCc2ccc(OCC(O)CN(C)Cc3ccccc3)cc2)cn1 (configuration not stated)	Pf growth 48h inconclusive, Pf growth 96h inconclusive
N#Cc1cccc(-n2c(-c3ccccc3)nnc2-c2ccccc2)c1C#N	Pf growth 48h 5.22µM (no result: Pf growth 96h)
Cc1ccc(C2(c3noc(CN(C)CCCN4CCOCC4)n3)CCCC2)cc1	Pf growth 96h 8.3µM (no result: AMA1-RON2 inh)
CCn1c(CNc2ccc(C)cc2C)nnc1SCC(=O)N1CCCc2ccccc21	Pf growth 48h inconclusive (no result: Pf growth 96h)
CN(C)CCN=Cc1c(O)n(-c2cccc3ccccc23)c(=O)[nH]c1=O	Pf growth 96h 10µM
Cc1cccc(NC(=O)CN2C(=S)NC(C)(C)CC2C)c1 (configuration not stated)	Pf growth 96h 10µM
CCN1CCN(c2ccc(S(=O)(=O)N3CCCCC3)cc2NC(=O)Cc2ccc(Cl)c(Cl)c2)CC1	Pf growth 48h 10µM, Pf growth 96h 10µM
COc1cnc(N(C)C)nc1Sc1ccc(Cl)cc1	none
COC(=O)CCCC1=CC2=C(c3ccccc3)C(=O)C(C)(OC(=O)C3CCCC3)C(=O)C2=CN1C1CCCCC1 (configuration not stated)	Pf growth 48h 10µM, Pf growth 96h inconclusive
Cc1cc2c3c([nH]c2cc1S(=O)(=O)N1CCC2(CC1)OCCO2)CC(C)(C)CC3=O	Pf growth 48h 8.3µM, Pf growth 96h inconclusive
FC(F)(F)c1cccc(Cc2noc(CN3CCSCC3)n2)c1	none
Fc1cccc(NC(=S)N2CCCCC2)c1	none
S=C(Nc1ccc(Cl)c(Cl)c1)NC1CCCCC1	Pf growth 48h 13µM
CCCCNC(=O)COC(=O)c1ccc(NC(C)=O)cc1	none
Nc1c(C(=O)NCc2ccco2)nnn1-c1ccccc1	none
O=C(Nc1ccccc1Cl)c1ccc2c(c1)N(Cc1ccc(F)cc1)C(=O)CS2=O (configuration not stated)	none
COc1ccc(N2C(=O)[C@@H]3[C@H](C2=O)[C@H]2C=CC=NN2[C@@H]3C(=O)Nc2ccc(Cl)cc2)cc1	Pf growth 48h inconclusive
Cc1cccc(OCC(=O)Nc2nnc(S(=O)(=O)N3CCCCC3)s2)c1	Pf growth 96h 7.4µM
CCc1ccc(NC(=O)CSc2nc3c(c(=O)n(C)c(=O)n3C)n2C)cc1	Pf growth 96h 10µM
COc1ccc(NC(=O)c2sc3nc(N4CCCC4)c4c(c3c2N)CC(C)(C)OC4)cc1	Pf growth 48h 13.1µM, Pf growth 96h 11.7µM (no result: SARS PLpro yeast)
CCOC(=O)c1c(NC(=O)c2c(N)n(CCCOC)c3nc4ccccc4nc23)sc2c1CCCC2	Pf growth 48h inconclusive, Pf growth 96h inconclusive
S=C(Nc1ccc(Oc2ccccc2)cc1)NC1CCCCCC1	none
O=S1(=O)N=C(N/N=C/C=C/c2ccccc2)c2ccccc21	Pf growth 48h inconclusive, Pf growth 96h 13.1µM
CN(C)[C@H]1C(=O)C(C(=O)NCN2CCCC2)=C(O)[C@]2(O)C(=O)C3=C(O)c4c(O)cccc4[C@@](C)(O)[C@H]3C[C@@H]12	none (no result: AMA1-RON2 inh, SARS PLpro yeast)
O=C(CN1CCCCCCC1)Nc1ccc(Cl)cc1Cl	none
Cc1nn(-c2ccccc2)c(Cl)c1/C=N/NC(=O)OC(C)(C)C	Pf growth 96h inconclusive
CCSc1nc(NCCN(C)C)c2c3c(sc2n1)COC(C)(CC)C3 (configuration not stated)	Pf growth 48h 3.29µM, Pf growth 96h 11.7µM
CCN1CCN(c2ccc(S(=O)(=O)N3CCOCC3)cc2NC(=O)c2ccc(OCC(C)C)cc2)CC1	none (no result: SARS PLpro yeast, Pf growth 48h, Pf growth 96h)
COc1cc(CN2CCCC(N3CCN(c4ccc(F)cc4)CC3)C2)ccc1F (configuration not stated)	Pf growth 48h 2.1µM, Pf growth 96h 0.66µM
CCOC(=O)C1=C(Cc2ccc(C)cc2)C(=O)c2ccccc2C1=O	Pf growth 96h 2.33µM (no result: AMA1-RON2 inh, Pf growth 48h)
CCCNS(=O)(=O)c1ccc(OCC(=O)N2CCN(C)CC2)cc1	AMA1-RON2 inh inconclusive, Pf growth 96h inconclusive
CCC(C)NC(=O)CSc1nc2c(sc(=S)n2Cc2ccco2)c(=O)n1-c1ccccc1 (configuration not stated)	none (no result: Pf growth 48h)
O=C(CCCOc1ccccc1)N1CCN(c2ccc(F)cc2)CC1	Pf growth 96h 12µM (no result: Pf growth 48h)
CCOC(=O)N/N=C\c1ccc(OC/C=C/c2ccccc2)c(OC)c1	Pf growth 48h 1.85µM
Cc1ccc(NC(=O)c2ccccc2NS(=O)(=O)c2ccc(F)cc2)cc1S(=O)(=O)N1CCCCC1	Pf growth 48h 13µM, Pf growth 96h 12µM
N#Cc1ccc(C(=O)Nc2cc(S(=O)(=O)Nc3ccc(Cl)cc3)ccc2N2CCCCC2)cc1	Pf growth 48h 13.1µM, Pf growth 96h 10.4µM
Cn1cccc1Cc1nnc(SCC(=O)Nc2ccc(F)cc2)n1-c1ccc(F)cc1	Pf growth 48h inconclusive
Cc1ccc(Cl)cc1N1CCN(C(=O)C2CCN(c3nnc(-n4cccc4)s3)CC2)CC1	Pf growth 48h 13µM, Pf growth 96h inconclusive
COc1ccc2nc(N3C(=O)CC(Cc4ccc(C)cc4)C3=O)sc2c1 (configuration not stated)	none
CN(C)c1ccc(O)c2c1CC1CC3[C@@H](N(C)C)C(=O)C(C(N)=O)=C(O)[C@]3(O)C(=O)C1=C2O (some centres not stated)	AMA1-RON2 inh inconclusive, Pf growth 48h 4.7µM, Pf growth 96h 0.33µM
CC1CCCN(c2nc3c(c(=O)[nH]c(=O)n3C)n2CCSc2nc3ccccc3o2)C1 (configuration not stated)	none (no result: Pf growth 48h)
O=C(Cn1nnc(-c2cccs2)n1)N1CCOCC1	Pf growth 96h 9.28µM
COc1cc2c(cc1OC)C(C)N(S(=O)(=O)c1ccc(Cl)nc1)CC2 (configuration not stated)	Pf growth 48h inconclusive, Pf growth 96h inconclusive
COc1ccccc1-n1c(C)c2c(OC)cccc(=O)c2c1C	Pf growth 48h 4.1µM
COC(=O)c1ccc(CNC(=O)COC(=O)c2cccs2)cc1	none (no result: Pf growth 48h, Pf growth 96h)
C=C(C1=CCN(S(=O)C(C)(C)C)[C@H]1CCO)c1ccccc1 (some centres not stated)	none (no result: SARS PLpro yeast, Pf growth 48h, Pf growth 96h)
COc1cnc(-c2ccccn2)nc1Sc1ccccc1	SARS PLpro yeast inconclusive, Pf growth 48h 13µM, Pf growth 96h inconclusive
Cc1ccc2c(c1)N(C(=O)CCC(=O)N1CCN(c3ccccn3)CC1)CC(C)O2 (configuration not stated)	Pf growth 96h inconclusive
